Measurements: the supplement of paper PMC11006884
About 6,500 targets were measured; listed, in parts, are those with a hit and a random draw of the rest. About 2% of all pairs of compound and target were hits.

compound: COC(=O)C#Cc1ccccc1 [methyl 3-phenylpropiolate]; experiment: log2 ratio of iodoacetamide-alkyne labeling of the cysteine site, DMSO over compound (competition); higher = stronger covalent engagement of the cysteine by the compound, active = 1 or more; settings: 500 µM; treatment time 1 h; system: HEK293T cell lysate
Summary of the method: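 HEK293T lysate (2 mg/mL) was incubated with electrophile (500 µM) or vehicle for 1 h at ambient temperature and then with iodoacetamide alkyne for 1 h. Labelled proteins were clicked to sCIP-TMT reagents, pooled, digested, enriched on streptavidin and measured by Orbitrap Eclipse LC-MS/MS with FAIMS, with FragPipe quantification. The per-cysteine log2 competition ratio is mean control-channel reporter intensity over mean compound-channel reporter intensity. Across three replicates with duplicate channels, cysteines quantified in only one replicate were excluded.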

UniProt O00178, sequence (O00178 whole entry, looked up): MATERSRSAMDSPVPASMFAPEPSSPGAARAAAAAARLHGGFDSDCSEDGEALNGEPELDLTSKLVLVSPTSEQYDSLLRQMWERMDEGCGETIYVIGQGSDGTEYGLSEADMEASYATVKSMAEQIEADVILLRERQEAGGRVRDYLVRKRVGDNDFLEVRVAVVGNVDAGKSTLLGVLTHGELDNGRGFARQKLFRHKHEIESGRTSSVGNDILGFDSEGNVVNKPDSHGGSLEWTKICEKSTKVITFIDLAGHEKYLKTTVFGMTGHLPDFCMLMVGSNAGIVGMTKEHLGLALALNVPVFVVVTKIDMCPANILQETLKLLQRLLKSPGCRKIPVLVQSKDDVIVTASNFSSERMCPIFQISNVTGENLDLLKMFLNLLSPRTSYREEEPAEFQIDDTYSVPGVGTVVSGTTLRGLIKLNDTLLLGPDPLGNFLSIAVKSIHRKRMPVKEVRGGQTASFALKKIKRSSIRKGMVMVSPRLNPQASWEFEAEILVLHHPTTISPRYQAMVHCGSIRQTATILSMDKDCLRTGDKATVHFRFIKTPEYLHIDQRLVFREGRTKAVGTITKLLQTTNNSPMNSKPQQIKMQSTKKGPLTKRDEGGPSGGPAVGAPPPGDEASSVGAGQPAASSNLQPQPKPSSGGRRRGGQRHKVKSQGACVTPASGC
UniProt O00471, sequence (O00471 whole entry, looked up): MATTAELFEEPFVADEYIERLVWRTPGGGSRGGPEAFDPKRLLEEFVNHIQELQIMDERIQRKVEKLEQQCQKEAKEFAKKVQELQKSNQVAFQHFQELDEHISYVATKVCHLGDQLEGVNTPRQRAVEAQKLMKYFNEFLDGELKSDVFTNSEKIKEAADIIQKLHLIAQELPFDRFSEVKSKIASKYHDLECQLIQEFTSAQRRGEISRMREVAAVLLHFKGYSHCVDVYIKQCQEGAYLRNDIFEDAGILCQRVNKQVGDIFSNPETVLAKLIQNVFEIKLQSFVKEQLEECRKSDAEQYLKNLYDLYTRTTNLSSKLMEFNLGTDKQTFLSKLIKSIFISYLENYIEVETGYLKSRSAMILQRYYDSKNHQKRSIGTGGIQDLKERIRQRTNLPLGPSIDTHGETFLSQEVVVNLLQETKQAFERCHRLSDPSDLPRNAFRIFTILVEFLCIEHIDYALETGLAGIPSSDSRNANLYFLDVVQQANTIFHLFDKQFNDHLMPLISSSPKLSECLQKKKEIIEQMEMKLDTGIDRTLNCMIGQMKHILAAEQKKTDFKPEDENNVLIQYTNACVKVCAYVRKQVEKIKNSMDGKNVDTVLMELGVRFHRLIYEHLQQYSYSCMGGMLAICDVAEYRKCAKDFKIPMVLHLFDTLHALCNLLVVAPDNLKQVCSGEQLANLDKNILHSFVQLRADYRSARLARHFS
UniProt O00231, sequence (O00231 whole entry): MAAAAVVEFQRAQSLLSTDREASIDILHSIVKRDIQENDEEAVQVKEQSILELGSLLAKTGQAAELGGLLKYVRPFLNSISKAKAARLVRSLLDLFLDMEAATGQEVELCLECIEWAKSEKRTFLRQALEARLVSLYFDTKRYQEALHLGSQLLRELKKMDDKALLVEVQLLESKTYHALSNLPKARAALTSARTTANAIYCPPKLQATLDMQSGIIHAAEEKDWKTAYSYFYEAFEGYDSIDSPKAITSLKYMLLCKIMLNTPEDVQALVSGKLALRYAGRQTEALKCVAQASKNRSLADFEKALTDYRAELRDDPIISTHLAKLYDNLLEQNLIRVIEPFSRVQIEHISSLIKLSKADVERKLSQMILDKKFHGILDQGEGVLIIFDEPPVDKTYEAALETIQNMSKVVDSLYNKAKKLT
UniProt O94906, sequence (O94906 whole entry, looked up): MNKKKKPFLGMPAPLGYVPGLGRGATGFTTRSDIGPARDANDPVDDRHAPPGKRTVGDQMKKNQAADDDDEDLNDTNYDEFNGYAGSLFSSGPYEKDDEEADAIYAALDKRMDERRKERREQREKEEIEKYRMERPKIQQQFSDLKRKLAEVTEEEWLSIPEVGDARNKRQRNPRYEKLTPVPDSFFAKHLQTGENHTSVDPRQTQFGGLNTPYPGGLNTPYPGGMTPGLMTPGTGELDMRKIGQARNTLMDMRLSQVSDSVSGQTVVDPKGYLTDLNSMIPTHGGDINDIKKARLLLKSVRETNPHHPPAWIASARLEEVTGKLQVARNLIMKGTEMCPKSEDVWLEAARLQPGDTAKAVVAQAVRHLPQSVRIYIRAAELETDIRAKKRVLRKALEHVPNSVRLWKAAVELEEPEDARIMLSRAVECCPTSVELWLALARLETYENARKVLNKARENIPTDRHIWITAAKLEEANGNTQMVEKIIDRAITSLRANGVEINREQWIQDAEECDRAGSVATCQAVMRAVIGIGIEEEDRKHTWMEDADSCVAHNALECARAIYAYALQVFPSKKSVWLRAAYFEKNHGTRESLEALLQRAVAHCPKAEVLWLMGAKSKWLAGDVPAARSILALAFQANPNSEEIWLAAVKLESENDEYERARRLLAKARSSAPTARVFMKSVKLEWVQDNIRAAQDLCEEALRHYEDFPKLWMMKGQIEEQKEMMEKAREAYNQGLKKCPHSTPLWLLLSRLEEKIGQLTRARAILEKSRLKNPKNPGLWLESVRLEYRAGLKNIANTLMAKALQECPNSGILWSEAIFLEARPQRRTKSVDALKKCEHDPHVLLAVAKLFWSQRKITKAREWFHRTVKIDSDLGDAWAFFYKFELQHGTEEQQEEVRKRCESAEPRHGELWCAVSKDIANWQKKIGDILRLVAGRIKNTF
UniProt A5PLL7, sequence (A5PLL7 whole entry, looked up): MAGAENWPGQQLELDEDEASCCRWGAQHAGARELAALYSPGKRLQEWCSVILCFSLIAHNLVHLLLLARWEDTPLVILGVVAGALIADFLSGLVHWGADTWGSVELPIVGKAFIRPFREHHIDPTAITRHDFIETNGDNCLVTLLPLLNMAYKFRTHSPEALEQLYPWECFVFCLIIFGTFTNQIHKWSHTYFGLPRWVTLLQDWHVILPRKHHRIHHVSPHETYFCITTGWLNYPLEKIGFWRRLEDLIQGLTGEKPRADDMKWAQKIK
UniProt O75663, sequence (O75663 whole entry, looked up): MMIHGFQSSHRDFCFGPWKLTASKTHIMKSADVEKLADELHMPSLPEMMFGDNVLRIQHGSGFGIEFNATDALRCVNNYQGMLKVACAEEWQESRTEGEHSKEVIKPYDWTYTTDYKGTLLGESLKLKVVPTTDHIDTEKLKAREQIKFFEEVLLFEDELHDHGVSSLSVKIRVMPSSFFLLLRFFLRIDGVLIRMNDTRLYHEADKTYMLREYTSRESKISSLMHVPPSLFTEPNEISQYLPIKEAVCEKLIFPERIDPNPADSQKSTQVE
UniProt O14980, sequence (O14980 whole entry, looked up): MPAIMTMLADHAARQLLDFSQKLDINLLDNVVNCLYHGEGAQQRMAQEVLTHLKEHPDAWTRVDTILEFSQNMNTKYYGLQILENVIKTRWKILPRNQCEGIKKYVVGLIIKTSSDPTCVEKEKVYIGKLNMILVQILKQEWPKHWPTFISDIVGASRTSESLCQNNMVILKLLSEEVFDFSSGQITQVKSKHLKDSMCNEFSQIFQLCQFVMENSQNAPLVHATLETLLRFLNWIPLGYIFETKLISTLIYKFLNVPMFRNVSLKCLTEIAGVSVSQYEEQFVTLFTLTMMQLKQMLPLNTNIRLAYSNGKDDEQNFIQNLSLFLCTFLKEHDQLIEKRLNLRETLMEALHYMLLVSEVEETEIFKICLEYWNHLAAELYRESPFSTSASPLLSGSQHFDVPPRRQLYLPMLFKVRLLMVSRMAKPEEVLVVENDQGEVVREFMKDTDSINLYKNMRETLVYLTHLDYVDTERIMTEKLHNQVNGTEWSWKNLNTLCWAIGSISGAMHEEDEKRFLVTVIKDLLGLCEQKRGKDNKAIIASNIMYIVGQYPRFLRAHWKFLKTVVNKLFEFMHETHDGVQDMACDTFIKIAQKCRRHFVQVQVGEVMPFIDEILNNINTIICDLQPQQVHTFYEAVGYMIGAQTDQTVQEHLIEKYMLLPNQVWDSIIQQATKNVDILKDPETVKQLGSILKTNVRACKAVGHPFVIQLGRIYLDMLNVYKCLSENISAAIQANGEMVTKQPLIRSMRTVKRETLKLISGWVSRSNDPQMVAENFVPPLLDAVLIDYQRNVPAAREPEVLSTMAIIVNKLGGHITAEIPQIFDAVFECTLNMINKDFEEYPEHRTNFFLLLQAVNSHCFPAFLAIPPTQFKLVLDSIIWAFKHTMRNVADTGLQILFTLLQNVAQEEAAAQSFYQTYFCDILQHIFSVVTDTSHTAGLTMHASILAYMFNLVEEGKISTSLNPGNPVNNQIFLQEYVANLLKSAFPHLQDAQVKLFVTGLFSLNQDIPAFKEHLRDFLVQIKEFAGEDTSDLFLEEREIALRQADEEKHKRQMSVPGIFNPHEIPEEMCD
UniProt O15173, sequence (O15173 whole entry): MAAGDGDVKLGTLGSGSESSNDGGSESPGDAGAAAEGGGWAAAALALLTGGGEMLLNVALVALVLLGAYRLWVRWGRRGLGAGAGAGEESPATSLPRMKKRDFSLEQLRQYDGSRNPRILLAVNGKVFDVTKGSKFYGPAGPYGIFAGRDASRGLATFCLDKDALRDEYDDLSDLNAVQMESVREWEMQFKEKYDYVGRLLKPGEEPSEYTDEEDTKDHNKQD
UniProt O75818, sequence (O75818 whole entry): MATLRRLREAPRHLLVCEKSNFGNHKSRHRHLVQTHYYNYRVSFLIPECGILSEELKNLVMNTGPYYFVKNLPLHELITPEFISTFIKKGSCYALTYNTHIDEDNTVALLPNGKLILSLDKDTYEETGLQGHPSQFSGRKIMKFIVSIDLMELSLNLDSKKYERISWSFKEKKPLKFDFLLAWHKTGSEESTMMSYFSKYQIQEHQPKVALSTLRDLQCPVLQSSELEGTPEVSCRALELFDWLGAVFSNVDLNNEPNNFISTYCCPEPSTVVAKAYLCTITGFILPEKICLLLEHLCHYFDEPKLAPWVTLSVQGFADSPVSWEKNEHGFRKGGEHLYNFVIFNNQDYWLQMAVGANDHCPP

log2 ratio of iodoacetamide-alkyne labeling, active:
RECQL5 C664 (UniProt O94762) 1.47, TMEM189 C21 (UniProt A5PLL7) 1.52, HEXIM1 C84 (UniProt O94992) 1.3, WASL C431 (UniProt O00401) 1.06, PFAS C1285 (UniProt O15067) 1.36, HTATSF1 C462 (UniProt O43719) 1.14, GTPBP1 C669 (UniProt O00178) 1.13, HEXIM1 C79 (UniProt O94992) 1.3, TIPRL C87 (UniProt O75663) 1.32, TRAFD1 C476 (UniProt O14545) 1.55

log2 ratio of iodoacetamide-alkyne labeling, inactive:
HEXIM1 C18 (UniProt O94992) 0.398, NVL C192 (UniProt O15381) 0.306, RNMT C73 (UniProt O43148) 0.607, DNM1L C361 (UniProt O00429) 0.736, UniProt O95071_C2267 0.736, WDR46 C456 (UniProt O15213) 0.493, DVL2 C412 (UniProt O14641) 0.134, NVL C550 (UniProt O15381) -0.302, UniProt O43929_C16 0.153, PGRMC2 C159 (UniProt O15173) 0.159, UTP20 C2058 (UniProt O75691) 0.539, VPS4B C240 (UniProt O75351) 0.188, NVL C626 (UniProt O15381) 0.651, PRPF6 C698 (UniProt O94906) 0.0824, DNM1L C367 (UniProt O00429) 0.986, PFAS C270 (UniProt O15067) 0.115, SF3B1 C1035 (UniProt O75533) 0.375, XPO1 C164 (UniProt O14980) -0.00596, EIF3D C437 (UniProt O15371) -0.116, CD3EAP C107 (UniProt O15446) 0.723, DDX3X C128 (UniProt O00571) 0.406, ZZEF1 C2466 (UniProt O43149) -0.132, RPP40 C49 (UniProt O75818) 0.0974, PSMD11 C289 (UniProt O00231) 0.253, UniProt O94822_C498 0.086, EXOC5 C111 (UniProt O00471) 0.297, EIF3D C196 (UniProt O15371) 0.719, UniProt O60232_C56 0.126, AP3D1 C137 (UniProt O14617) 0.262
